# Results taken from the supplement of paper PMC3334620.
# Over roughly 33,000 sequences, “E-score (-0.5 to 0.5)” has its median near -0.016; the highest 2% begin near 0.31. The sample holds the highest values, similar sequences and a random draw of the others, so the mix is not that of the screen.
# Molecular target: Cst6 (UniProt P40535)
# Test: PBM E-score (8-mer binding enrichment) (E-score (-0.5 to 0.5)); higher = stronger / more preferred TF binding
# Details: protein concentration: 200 nM; construct: GST-DNA-binding domain
# Summary of the method: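 GST-tagged yeast TFs (full-length or DNA-binding domain) were made by PURExpress in vitro transcription/translation and applied at about 100-200 nM to universal all-10-mer Agilent arrays. The arrays were made double-stranded by primer extension, on fresh or once-stripped slides. Bound protein was detected with fluorescent anti-GST, and scans were normalised with masliner. Each ungapped eight-base word, pooled with its reverse complement, received an E-score (modified Wilcoxon-Mann-Whitney statistic) from the Universal PBM Analysis Suite.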
# Chain of UniProt P40535 (P40535 whole entry): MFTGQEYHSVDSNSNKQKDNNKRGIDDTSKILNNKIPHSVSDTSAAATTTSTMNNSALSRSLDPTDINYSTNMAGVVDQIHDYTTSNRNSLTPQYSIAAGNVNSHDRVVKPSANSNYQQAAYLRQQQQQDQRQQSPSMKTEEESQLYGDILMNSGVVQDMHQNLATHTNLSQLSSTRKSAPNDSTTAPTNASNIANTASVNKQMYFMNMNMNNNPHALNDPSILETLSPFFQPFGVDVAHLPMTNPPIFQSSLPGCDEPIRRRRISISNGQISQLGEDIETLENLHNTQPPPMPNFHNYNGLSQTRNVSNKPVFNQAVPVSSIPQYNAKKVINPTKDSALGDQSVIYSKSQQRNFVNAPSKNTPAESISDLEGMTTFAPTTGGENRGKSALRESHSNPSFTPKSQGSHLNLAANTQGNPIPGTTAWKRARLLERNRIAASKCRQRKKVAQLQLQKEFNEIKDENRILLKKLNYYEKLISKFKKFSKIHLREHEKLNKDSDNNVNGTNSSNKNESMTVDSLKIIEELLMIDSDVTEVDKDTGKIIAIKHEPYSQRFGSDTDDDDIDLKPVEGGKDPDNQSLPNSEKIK
row,Sequence,PBM E-score
1,GTTATGTA,0.165
2,CAGTCACC,-0.113
3,AGAACAAT,0.25
4,ATATTTTA,0.233
5,AAGTAAAG,-0.172
6,ATGTCACA,0.375
7,ACCAGCAT,-0.104
8,ATTATGCG,0.217
9,GAACCAAA,-0.0818
10,ACGACGAC,-0.0559
11,TGTCACAA,0.254
12,ACGCGAGG,0.0628
13,GCGGTGAA,0.0906
14,GAGATGAC,0.239
15,ATCACGTG,0.135
16,AAAATCGG,-0.00802
17,AGTACCTA,0.00893
18,CCCGCCGC,0.126
19,ATCATACC,0.259
20,CACGGCAC,0.356
21,GCACCAAA,0.0915
22,TAATGCCA,0.197
23,CAATGATA,0.268
24,CGTTATGA,0.0852
25,TCGGCGCA,0.071

row,Sequence,PBM E-score
1,AGGCGTGG,-0.196
2,CAGTTGGC,-0.175
3,CGTAATCC,0.3
4,AATATGTA,0.211
5,CAACGTCA,0.471
6,GGTTGCAC,-0.136
7,ACAAGTAA,-0.0276
8,CGACAAAA,0.163
9,AATAAATG,0.302
10,GCGTCACA,0.417
11,GTCACTGA,0.281
12,ATCATCAA,0.326
13,TATAGTAA,0.161
14,CCCAAGAC,-0.0855
15,ACGGCGTG,0.314
16,CCGTGACC,-0.145
17,GGCCTGAA,-0.122
18,TAACCACA,0.0592
19,GGACGAAA,0.0732
20,ACGGCGAG,0.18
21,ATGACAAC,0.302
22,GGCAGGAA,-0.21
23,GGCTACAC,-0.0907
24,AGACCACC,-0.137
25,CTGACGCA,0.332

row,Sequence,PBM E-score
1,CTAGTCAA,-0.127
2,CCGTCAGA,-0.0924
3,ATTACATA,0.396
4,GTGCTTAA,0.0338
5,AAAAATAG,0.118
6,ATGACGTA,0.498
7,CATGATGC,0.28
8,CTTGCGGC,-0.0317
9,CCGTTATA,-0.00095
10,TCATAACA,0.311
11,AGAAAAGA,0.112
12,CCGGCACA,-0.136
13,ATGGCACG,0.111
14,CGATGTCA,0.319
15,AAGAACAG,0.0582
16,GAGTCAAC,-0.0954
17,AATGACGA,0.451
18,CACCCCGG,-0.19
19,CAGAACGG,-0.0224
20,ACGTGACA,0.248
21,GTAATGAA,0.268
22,AAGTAACT,0.204
23,CTGTCGCA,-0.146
24,CGTAATGA,0.402
25,CGTTCTCC,-0.174

row,Sequence,PBM E-score
1,AAGGCGCT,0.118
2,ACGTTACC,0.179
3,AACAATAT,0.37
4,GAATATTA,0.188
5,GTAATGAC,0.377
6,CGCCCGCC,-0.129
7,GACGTCCA,0.276
8,AATGTCAT,0.356
9,GGGGAAAA,-0.101
10,CTGACCTA,-0.0164
11,AGGGTAGC,-0.17
12,ACCGTGAC,0.291
13,GGTCATTA,0.178
14,CTGGGACA,-0.219
15,AAATAATG,0.312
16,GGGCCGTA,0.116
17,TATATACA,0.161
18,CATGAGGG,-0.142
19,CACCGTCC,-0.173
20,CGCATAAG,0.102
21,CATGTCAA,0.161
22,CCATGGAA,-0.0645
23,ATACATAC,0.0814
24,ACGCGGCA,0.28
25,AACGGCAC,0.343

row,Sequence,PBM E-score
1,GTATGTAA,0.282
2,GACGAGAA,0.242
3,AAGGGACA,-0.141
4,AAAGGGAG,-0.152
5,CGGTGCAA,-0.202
6,CTAAGACA,0.0903
7,AAAGGCCA,-0.109
8,AGGTAAAT,0.0678
9,CATTACGA,0.205
10,ATAATCAG,0.106
11,AAACGTCC,-0.0706
12,CGTAATAG,0.318
13,AATGATAG,0.174
14,CGTCAAGC,0.0721
15,GGCGGGCA,-0.0394
16,CTCTATAC,-0.125
17,AGTCATTA,0.0194
18,ATGACGAG,0.398
19,ATCCGTGA,-0.0022
20,GACTGCTC,-0.26
21,CGTCACCC,0.466
22,GATGATAA,0.257
23,GGCAGGCA,-0.193
24,GCAGGCAA,-0.0304
25,ATCCTATC,-0.0914

row,Sequence,PBM E-score
1,GGTAATAA,0.247
2,ACAGGAAG,-0.0175
3,GAGTCATA,0.144
4,CTAATCAA,0.205
5,AGTCTTCA,-0.0551
6,AGCAGTGG,-0.048
7,CAGGGAGA,-0.227
8,CTAAAAAA,0.273
9,AGTCACAC,0.00702
10,CCATTGCA,0.024
11,ACGACGCG,0.127
12,AATTCGCT,0.238
13,CGTGTGAG,0.0162
14,CCGGCATA,-0.15
15,AAAGATAA,0.308
16,CGATTGAG,-0.0697
17,ATACGGGC,-0.204
18,GCCGTATA,0.367
19,AGAGTTTA,0.176
20,GAAAAAAA,0.258
21,AAGGTAGC,-0.198
22,ATTGCGTG,0.154
23,TGCGCCAA,-0.0304
24,AGAGGATC,-0.18
25,AGTCATGC,-0.0259

row,Sequence,PBM E-score
1,AAACGCCA,0.18
2,CCATATAA,0.105
3,CCTTTTCG,0.021
4,CCTTATGA,0.159
5,AGAGGGTG,-0.204
6,CATCGTCG,-0.112
7,ATGATGTA,0.462
8,ACTGTCAT,0.0752
9,CAATATAA,0.312
10,ATAATTTA,0.304
11,AACAGAAA,0.213
12,AGGTATAC,0.0822
13,ATCACGTA,0.344
14,CATTATCG,0.0831
15,TCGTATCA,0.127
16,ATTGCGTC,0.34
17,ATTTGCTA,0.156
18,CAAACTTG,-0.0352
19,ACGCCGTA,0.349
20,ACGGCATA,0.245
21,CAGTCATA,0.123
22,AGGTGACC,0.046
23,ATTCTCGC,-0.17
24,GGCATACA,-0.102
25,GTAGGACA,-0.0243

row,Sequence,PBM E-score
1,CGTCGGAC,-0.178
2,GTCTCCAA,-0.00606
3,TAAATTTA,0.237
4,CAGCCCAC,-0.191
5,GGAACGCA,-0.112
6,ATGTCATC,0.432
7,AGGGTGAC,0.345
8,AGTAATGA,0.247
9,CCAGATAG,-0.0711
10,ATCATCCA,0.0994
11,CAATATTG,0.306
12,GATAATTA,0.322
13,TCACCAAA,0.326
14,AAGTGACA,0.357
15,GCACTCTA,-0.0783
16,GCAGTCGC,-0.0904
17,AACCTTAG,-0.158
18,AGAAGTCA,0.0402
19,ACCATGAC,0.395
20,CATATATA,0.272
21,ATCAAACA,0.107
22,GTGATGTA,0.465
23,CAAGGTTC,-0.155
24,ACTATATA,0.316
25,AAAATCTC,0.0464

row,Sequence,PBM E-score
1,ATCGACGA,0.00463
2,CTCCTAGA,-0.09
3,AAGTGAGA,0.00703
4,CGGTTAAG,-0.0846
5,AATTTACG,0.296
6,TCATGTCA,0.382
7,AGTGGCGC,0.00481
8,CTTACATC,0.365
9,AAAAGTGA,0.306
10,TACTAATA,0.222
11,GTGACGTA,0.496
12,AGGTTCCA,-0.124
13,TCAGCTGA,0.152
14,AAGTCATG,0.185
15,GTCATGAC,0.374
16,GCGCGTCC,-0.198
17,ATTCCATC,0.199
18,AGATTACT,0.144
19,AAATGGCC,-0.0934
20,ACGTAAAC,0.31
21,AGGGTGAG,-0.176
22,ACGGTCTA,-0.0035
23,AATGTCAC,0.308
24,AATATTAC,0.241
25,ATTGGTCG,0.069

row,Sequence,PBM E-score
1,AATCCGAG,-0.0702
2,CTCACCAA,0.102
3,ATTATAAT,0.259
4,GACATCAA,0.327
5,CAGATGAG,0.0374
6,CCGATGAA,0.0447
7,CAATATGA,0.245
8,GTCTCCCA,-0.244
9,CTACTCAC,0.212
10,CAGACAAG,-0.14
11,CAGTGTGA,0.158
12,CGTCATAC,0.481
13,AAGGATGA,0.0593
14,ATAATTAC,0.349
15,ATCATTAC,0.375
16,AAATGATA,0.304
17,ATACAGCC,-0.059
18,CAGTCGCG,-0.25
19,TACGTAAA,0.42
20,ATGATGTC,0.478
21,GGGAAAAC,-0.0343
22,AAGATGAT,0.229
23,TACTGGCA,-0.0625
24,GATTACAC,0.171
25,AGTCATAC,0.144

row,Sequence,PBM E-score
1,ACCCTGCT,-0.34
2,GAGCCTCC,-0.278
3,GAGCTAAA,-0.0615
4,GGGTCGCA,-0.144
5,ACGTACGC,0.229
6,ACCCCCGC,-0.33
7,ATGATAAC,0.263
8,CGGTCCGC,-0.198
9,ATGTAAAA,0.144
10,AAGCCCGG,-0.209
11,CTCAGTGA,0.0623
12,CGTGCGGA,0.0478
13,CCAGGCTC,-0.28
14,ATTAAAAG,0.173
15,GCAACCCA,-0.0438
16,GAACGTTA,-0.124
17,ACATAACA,0.227
18,AGGTCTAC,-0.216
19,CGGTCTTC,-0.0638
20,CGCAATTA,0.18
21,GCGGCGCC,0.376
22,CTACTTAC,0.127
23,ACGCGTCA,0.381
24,AAGGTGAC,0.243
25,ATATAAAT,0.321

row,Sequence,PBM E-score
1,AGGCGCGA,0.205
2,ATGCGTCG,0.0508
3,ACTACCCT,-0.111
4,TCCCCACA,-0.103
5,ACGGCTCG,0.312
6,TAACCAGA,-0.0457
7,AGCTTTTC,-0.00677
8,ACAGGCGG,-0.104
9,AGCAGAAC,-0.0649
10,GCTCGTCA,0.238
11,TGATCGCA,0.0445
12,CTTCGTCC,-0.155
13,CTCTGAAA,-0.0419
14,ACGCCGTG,0.383
15,AAAAAAAA,0.317
16,TGACATAA,0.477
17,AGCGCCGA,0.00204
18,CATGACGG,0.38
19,CGATTGTA,0.0905
20,GACGCCGC,0.271
21,CTATTAAA,0.192
22,ATTCTTAC,0.315
23,GATGTAAC,0.341
24,ACATCACT,0.401
25,CCGGGCGC,-0.213

row,Sequence,PBM E-score
1,GCGTCAAC,0.335
2,CGTCATCC,0.473
3,GACCTTAA,-0.0362
4,ACTATATC,0.128
5,ACGCCGCG,0.302
6,TGGTGACA,0.378
7,CTCGGACC,-0.18
8,CAATTACG,0.346
9,CACGCATA,-0.215
10,ACGTATAT,0.237
11,AGCGCGGC,0.115
12,CGCCATGC,0.0733
13,AACGTCAC,0.488
14,ACATCAGT,0.218
15,ATAGCGGA,-0.107
16,CGACGGCA,-0.00873
17,ACAGGGCG,0.0932
18,ACGATCAA,0.135
19,AGGACGTG,-0.088
20,GGGCTCGA,-0.112
21,ACTGGTGA,-0.0583
22,ATGACGCC,0.442
23,TACCTAAA,0.14
24,CAACGGCA,0.094
25,GTCGTCAA,0.147

row,Sequence,PBM E-score
1,CTACCACA,-0.155
2,AGACATCC,-0.211
3,GGCGTCTA,0.0648
4,CTCATGAA,0.158
5,CCGTTGCG,0.0674
6,GTGCGTGA,0.136
7,GGACATCA,0.188
8,CCGGCGCA,-0.107
9,AGGATGTA,0.0787
10,ATGGCGTG,0.113
11,CATTGACG,0.358
12,AATGATCC,0.026
13,CGGCGGTA,0.128
14,CGCCGTGC,0.344
15,ACCATGAT,0.146
16,ACTACACA,0.17
17,ATCATTAG,0.19
18,ATATATAA,0.324
19,ATTATGAC,0.394
